Bioassay records as filed in PubChem.
This is a sample that favours compounds with a hit; in the whole collection about 5.8% have one here.
KB-3-1 cytotox – qHTS assay for MDR1-selective chemotherapeutics: Primary screen using the parental adenocarcinoma cell KB-3-1 | KB-3-1 viability, CellTiter-Glo ATP luminescence, 72 h | Potency, µM (doses to about 46.1 µM), hits mostly cytotoxic | 400,000 compounds, 1.4% hits; further: on the % scale 0 is the no-effect control and ±100 the full control effect; nearly all actives have a fitted effect of over 60% in size
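Screening of KB-3-1 cells (DMEM, 10% FBS, phenol-red free) ran from lowest to highest compound concentration; after 72 h at 37 °C viability was read luminescently and curves fitted.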
MCF10A rereplic – A quantitative high throughput screen for small molecules that induce DNA re-replication in MCF 10a normal breast cells | MCF 10A DNA re-replication, Hoechst nuclear intensity, 48 h | 350,000 compounds, 2.9% hits | AID 624296, 2012 | Potency, µM (titrated, usually from 46.1 µM), for inactives: top-dose activity, positive = re-replication, actives largely listed as activators; further: % of control where 0% means no effect; nearly all actives have a fitted effect of over 50% in size
PINK1 expr mod – A Quantitative High throughput Screen to Identify Chemical Modulators of PINK1 Expression | PINK1 immunofluorescence, high-content cytometry, 24 h | Potency, µM (highest dose often 76.6 µM), for inactives: at the highest dose activation (PINK1 increase), usual class: activators | 410,000 compounds, 0.2% hits; active means well fitted activation curve with a large enough effect; inconclusive means small, poorly fitted or top-dose-only effect; cell line not stated here; further: % of control where 0% means no effect; nearly all actives have a fitted effect of over 65% in size
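Fluorescence from anti-PINK1 antibody, together with nuclear and cell stains, was scanned on a laser-scanning cytometer. Before staining, stable-line cells were incubated 24 hours with compounds at 5 concentrations; primary antibody 12 h at 10 degrees C.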
KB-V1 cytotox – qHTS assay for MDR1-selective chemotherapeutics: Primary screen using the drug-selected MDR subline cells KB-V1. 400,000 compounds, 3.4% hits. Potency, µM (titrated, usually from 46.1 µM), actives largely listed as cytotoxic. KB-V1 MDR cells viability, CellTiter-Glo, 72 h; further: on the % scale 0 is the no-effect control and ±100 the full control effect; nearly all actives have a fitted effect of over 60% in size
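qHTS viability screen in drug-selected KB-V1 MDR cells: 72 h compound treatment at 37 degrees C, ATP luminescence end point.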
SW480 rerep – A quantitative high throughput screen for small molecules that induce DNA re-replication in SW480 colon adenocarcinoma cells. SW480 DNA re-replication, Hoechst DNA content imaging, 48 h. Potency, µM (highest dose often 46.1 µM), for the others: top-dose re-replication activation, usual class: activators. 340,000 compounds, 1.8% hits. AID 624297, 2012; further: % of control where 0% means no effect; nearly all actives have a fitted effect of over 55% in size
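Readout is total intensity of Hoechst-stained nuclei, excited at 405 nm and collected at 500-530 nm. Compound treatment lasted 48 hr at 37 C in 5% CO2 before staining.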
12-LOX inh – Primary qHTS assay for inhibitors of human arachidonate 12S-lipoxygenase (ALOX12): Round 2; Polyunsaturated fatty acid lipoxygenase ALOX12 (Homo sapiens), P18054; purified 12hLO, xylenol orange hydroperoxide absorbance; Potency, µM (doses to about 108 µM), for inactives: at the top dose activity change, negative = inhibition, actives largely listed as inhibitors; 580,000 compounds, 1.1% hits; AID 1671190, 2021; further: on the % scale 0 is the no-effect control and ±100 the full control effect
Target sequence (P18054 whole entry, looked up): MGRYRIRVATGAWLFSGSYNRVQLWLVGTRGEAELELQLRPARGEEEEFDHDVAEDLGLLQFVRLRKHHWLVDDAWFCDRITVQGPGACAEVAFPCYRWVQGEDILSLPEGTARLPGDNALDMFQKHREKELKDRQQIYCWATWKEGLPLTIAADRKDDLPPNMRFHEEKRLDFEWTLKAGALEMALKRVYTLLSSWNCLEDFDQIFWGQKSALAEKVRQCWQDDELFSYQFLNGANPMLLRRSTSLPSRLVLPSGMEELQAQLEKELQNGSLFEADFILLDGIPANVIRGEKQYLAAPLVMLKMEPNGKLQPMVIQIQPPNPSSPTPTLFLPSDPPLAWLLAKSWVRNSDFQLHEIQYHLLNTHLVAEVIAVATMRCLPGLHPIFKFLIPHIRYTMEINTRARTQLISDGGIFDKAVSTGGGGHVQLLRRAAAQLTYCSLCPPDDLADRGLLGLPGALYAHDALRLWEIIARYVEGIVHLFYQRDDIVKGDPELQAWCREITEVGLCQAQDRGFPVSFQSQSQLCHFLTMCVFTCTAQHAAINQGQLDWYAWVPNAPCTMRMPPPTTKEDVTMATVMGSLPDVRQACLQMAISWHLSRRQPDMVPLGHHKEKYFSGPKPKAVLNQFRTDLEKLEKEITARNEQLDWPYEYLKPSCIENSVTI
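Purified human 12hLO (150 nM final) in 25 mM Hepes, 0.01% Triton X-100, pH 7.0 was preincubated 15 min at room temperature with compound. Then 40 uM arachidonic acid was added, 30 min. Hydroperoxide was read by Fe-XO absorbance ratio 573/405 nm.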
An asterisk follows results filed as active; i = inactive; u = inconclusive; x = not tested or not shown; [ ] = another dose, or the depositor's remark. Unless noted, the call rests on the fitted dose curve; in most records, active means well fitted curve in the direction sought with a large enough effect; inconclusive means small, poorly fitted or top-dose-only effect, or another doubt; inactive means no such curve, though single readings can be large; an effect the other way counts as inactive or inconclusive. Potency means the concentration at half of the fitted maximal effect.

SMILES | KB-3-1 cytotox | MCF10A rereplic | PINK1 expr mod | KB-V1 cytotox | SW480 rerep | 12-LOX inh
CCCCCCCCNC(=O)c1cnsn1 | i | -1% | 4% | i | 0.52µM* | -10%
COc1ccc(N(C)C2=NS(=O)(=O)c3ccccc32)cc1 | u | 5.8µM* | -2% | i | 2.6µM* | 46%
Cn1cc(C(=O)N/N=C/c2cccc(O)c2)ccc1=O | i | -4% | 1% | i | 3% | -1%
COCCNC(=O)/C(C#N)=C/c1cccc(/C=C(\C#N)C(=O)NCCOC)c1 | u | 21µM* | 0% | i | u | -16%
COc1ccc(S(=O)(=O)N2CCC(C(=O)Nc3ccc4c(c3)OCCO4)CC2)cc1OC | i | 2% | -25%[38.3 µM] | 18µM* | 9% | 0%
COc1ccc(NC(=O)Nc2ccccc2OC)cc1 | i | 0% | -2%[38.3 µM] | i | 1% | 8%
CC(=O)c1ccccc1NC(=O)c1ccc2c(c1)NC(=O)C(C)S2 (stereo unspecified) | u | u | -3% | u | -15% | -10%
O=C(NCCc1ccc(Cl)cc1)Nc1ccc(F)cc1 | i | -3% | 1% | i | -2% | -6%
CCn1c2ccccc2c2cc(CNCc3ccc(OC)cc3OC)ccc21 | i | 7.3µM* | -2% | i | u | u
COc1ccc(-c2csc(NC(=O)Cc3ccccc3)n2)cc1OC | i | -1% | 1% | i | -6% | 0%
O=C(OCC(=O)N(Cc1ccccc1)Cc1ccccc1)c1ccc2ccccc2n1 | x | x | x | x | x | 14%
COc1ccc(OC)c(NC(=O)Cc2c(C)c3c(O)cc(C)cc3oc2=O)c1 | x | x | x | x | x | -24%
COc1ccc(S(=O)(=O)N2CCC(NC(=O)Nc3ccc(C)cc3)CC2)cc1 | i | 0% | -1% | 18µM* | 1% | 0%
CC1CCc2c(sc(NC(=O)c3ccc(Cl)cc3Cl)c2C#N)C1 (stereo unspecified) | i | x | 3% | i | x | -6%
CN(C)C(=O)c1cccc(-c2cc(NC=O)c3ncc(-c4ccc(F)cc4)n3c2)c1 | u | x | -1% | 21µM* | x | -21%
COc1ccc(C2=NN(C(=O)CN3CCc4ccccc4C3)C(c3ccco3)C2)cc1 (stereo unspecified) | x | x | x | x | x | -22%
CSC(C)C(=O)Nc1cccc(I)c1 (stereo unspecified) | x | x | x | x | x | 25%
COc1ccc(/C=N/n2c(SC)nnc2-c2ccccc2)c(OC)c1OC | u | 15µM* | 3% | 5.2µM* | 5.8µM* | 1%
O=C(C[n+]1ccc2ccccc2c1)c1ccc(NC(=O)c2ccccc2)cc1 | 21µM* | 2% | 0% | i | -4% | -19%
C=CCN1C(=O)/C(=C/c2ccc(-c3ccc(F)cc3)o2)SC1=S | i | 2% | 1% | i | -11% | 45µM*
COc1ccc(CN2C[C@H]3CN(Cc4ccc5c(c4)OCCO5)CCN3C2=O)cc1 | x | x | x | x | x | 1%[176 µM]
Cc1ccc(NC(=O)CSc2ccccc2NC(=O)c2ccccc2)cc1Cl | i | 21µM* | 5% | u | 5% | u
CN(C)c1cccc(C(=O)Nc2cccc(F)c2)c1 | i | -4% | 0% | i | -2% | u
Cc1ccc2c(C)c(CCC(=O)Nc3cccc(Cl)c3)c(=O)oc2c1 | x | x | x | x | x | -28%
COCCNC(=O)c1nc(-c2cccc3[nH]ccc23)no1 | x | x | x | x | x | -3%
SMILES | KB-3-1 cytotox | MCF10A rereplic | PINK1 expr mod | KB-V1 cytotox | SW480 rerep | 12-LOX inh
COc1ccc([N+](=O)[O-])c(S(=O)(=O)c2ccccc2)n1 | u | 24% | -1% | 23µM* | u | -160%
Cc1cccc(NC(=O)c2cc(NC(=O)C3CC=CCC3C(=O)O)ccc2N2CCOCC2)c1 (stereo unspecified) | i | -3% | 13%[38.3 µM] | i | 0% | 14%
NC(=O)c1ccc(COC(=O)c2cc(Br)ccc2F)cc1 | x | x | x | x | x | -4%
S=c1[nH]nc(-c2n[nH]c3c2CCC3)n1/N=C/c1cccc2ccccc12 | x | x | x | x | x | -61%
CCC(C)NC(=O)N1CC(Oc2ccc(-c3noc(C4CCOCC4)n3)cc2)C1 (stereo unspecified) | x | x | x | x | x | 8%
CCN(Cc1ccc(OC)c(OC)c1)C(=O)c1cc2ccccc2oc1=O | x | x | x | x | x | -26%
O=[N+]([O-])c1cnc(NS(=O)(=O)c2ccccc2[N+](=O)[O-])s1 | x | x | x | x | x | 40µM*
Cc1cc(Nc2cccc([N+](=O)[O-])c2)n2c(nc3ccccc32)c1C#N | 5.2µM* | 6.3µM* | u | 3.3µM* | u | -15%
Fc1ccc(Sc2nc(-c3ccccc3)nnc2C(F)(F)F)cc1 | 16µM* | 3.7µM* | -1% | i | u | 0%
Cc1ccc(CN2CCc3oc(C)c(C(=O)NC4CCCC4)c3C2)cc1 | x | x | x | x | x | 25µM*
Oc1ccc2ccccc2c1/C=N/Nc1nnc(-c2ncc[nH]2)c2ccccc12 | u | u | 7% | u | 0.65µM* | u
Cc1ccc(-c2csc(-c3c[nH]c4ccccc34)n2)c(C)c1 | u | 15µM* | -2% | u | u | -26%
CC(=O)Nc1ccc(-c2ccnc3c2CC(C(=O)Nc2ccc(C(C)C)cc2)O3)cc1 (stereo unspecified) | i | x | 1% | u | x | -50%
O=C(c1cc(-c2ccccn2)nc2ccccc12)N1CCOCC1 | x | x | x | x | x | -9%
O=C(Nc1nn[nH]n1)c1cccc(S(=O)(=O)N2CCCCCC2)c1 | x | x | x | x | x | 10µM*
CCN(Cc1ccccc1)S(=O)(=O)c1ccc(C(=O)N(CCCN(C)C)c2nc3cc4c(cc3s2)OCCO4)cc1 | i | u | -3% | i | u | u
O=C(O)C(c1ccccc1)N1C(=O)/C(=C\c2ccc(-c3ccccc3Cl)o2)SC1=S (stereo unspecified) | i | -10% | -2% | u | -4% | 16%
COC(=O)COc1ccc2c(c1)oc(=O)c1ccccc12 | x | x | x | x | x | -113%
Cc1ccc(NC(=O)Cn2c(=O)oc3cc(S(=O)(=O)N4CCC(C)CC4)ccc32)cc1Cl | i | x | u | i | x | u
